According to PubChem BioAssay (NCI):
This is part of a sample that, as a whole, favours compounds with a hit. Of some 83,000 tested, about 20% had one in any assay.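 The endpoint reported here, percent growth, reads 100 for growth as untreated, 0 for no net growth and -100 for all cells dead.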 Unmarked numbers belong to inactive results. Activity calls are given as the source filed them. How the source made its calls: active means growth percent below 10; inactive means the rest.

test system: HOP-62 NSCLC; experiment: NCI-60 one-dose screen, 48 h (100 = growth as untreated, 0 = no growth, -100 = all killed); conditions: 10 µM

Q: For `O=C(/C=C/c1ccco1)c1nc2ccccc2n1Cc1ccc(Br)cc1`, which growth is on record?
A: 57%

Q: Which growth does the source give for `O=C(/C=C/c1ccco1)c1nc2ccccc2n1Cc1ccc(F)cc1` here?
A: 87.6%

Q: For `COc1cc2cc(C(=O)N3C[C@@H](CCl)c4c3cc(OC(=O)N3CCN(C)[C@@H]5CSSC[C@@H]53)c3ccccc43)[nH]c2c(OC)c1OC`, which growth is on record?
A: -32.3% (active)

Q: With `C#CC[Se]C(=O)c1ccc2n[se]nc2c1` as the compound, how does the growth read?
A: 28.6%

Q: `O=C(/C=C/c1ccc(Cl)cc1Cl)c1nc2ccccc2n1Cc1ccc(F)cc1` was tested. Which growth did it give?
A: 58.2%

Q: For `O=C(/C=C/c1ccc(Cl)cc1)c1nc2ccccc2n1Cc1ccc(Br)cc1`, which growth is on record?
A: 65.5%

Q: With `CCOP(=O)(OCC)C(NC(C)=O)C(=O)SCCN` (centres undefined) as the compound, how does the growth read?
A: 107%

Q: `COc1cc2cc(C(=O)N3C[C@@H](CCl)c4c3cc(OC(=O)N3CCN(C)[C@@H]5CSSC[C@H]53)c3ccccc43)[nH]c2c(OC)c1OC` was tested. Which growth did it give?
A: -19.1% (active)

Q: For `COc1ccc2cc([C@H](C)C(=O)[Se]CCC#N)ccc2c1`, which growth is on record?
A: -81.2% (active)

Q: How did the growth turn out when `CC12OOC(C)(OO1)C2CCC(=O)OCCNc1ccnc2cc(Cl)ccc12` (centres undefined) was run?
A: 96.8%

Q: `CC(C)N=C([Se])NC(=O)c1cccs1` was tested. Which growth did it give?
A: -2.97% (active)

Q: For `Cc1ccc2[nH]c(=S)n(-c3ccc(F)cc3)c(=O)c2c1`, which growth is on record?
A: 96.3%

Q: For `CCOC(=O)C1=C(Nc2ccccc2)C(=O)OC12C(=O)Nc1ccccc12` (centres undefined), which growth is on record?
A: 97.6%

Q: Which growth does the source give for `CC12CCC3(CCC(=O)NCCCNc4ccnc5cc(Cl)ccc45)[C@@](C)(OO[C@]3(C)O1)O2` here?
A: -6.39% (active)

Q: `CC[C@]12C=CCN3CC[C@@]4(c5ccc(OC)cc5N(C)[C@H]4[C@@](O)(C(=O)OC)[C@@H]1OC(=O)CCCC[P+](C1CCCCC1)(C1CCCCC1)C1CCCCC1)[C@@H]32` was tested. Which growth did it give?
A: 9.52% (active)

Q: `CC(=O)Oc1ccccc1C(=O)[Se]C(=NC(C)C)NC(C)C` was tested. Which growth did it give?
A: -70.9% (active)

Q: For `COCCOCCOCCOc1ccc(-n2cc(CCCN(CCNc3ccnc4cc(Cl)ccc34)C(=O)CCC(=O)O[C@@H]3O[C@@H]4OC5(C)CC[C@H]6[C@H](C)CC[C@@H]([C@H]3C)[C@@]46OO5)nn2)cc1`, which growth is on record?
A: 61.2%

Q: With `C[C@H]1[C@@H](CC(=O)N[C@@H](Cc2coc3ccccc23)B(O)O)O[C@@H]2OC3(C)CC[C@H]4[C@H](C)CC[C@@H]1[C@@]24OO3` as the compound, how does the growth read?
A: -17.3% (active)

Q: `COP(=O)(CC(F)(F)C(F)(F)F)OC` was tested. Which growth did it give?
A: 99.7%

Q: Which growth does the source give for `CC12OOC(C)(OO1)C2CCC(=O)NCCNc1ccnc2cc(Cl)ccc12` (centres undefined) here?
A: 89.9%

Q: `CC[C@]12C=CCN3CC[C@@]4(c5ccc(OC)cc5N(C)[C@H]4[C@@](O)(C(=O)OC)[C@@H]1OC(=O)CCC[P+](c1ccc(C)cc1)(c1ccc(C)cc1)c1ccc(C)cc1)[C@@H]32` was tested. Which growth did it give?
A: -81.6% (active)

Q: How did the growth turn out when `CC(C)N=C([Se])NC(=O)c1ccccc1` was run?
A: 8.36% (active)

Q: `CC[C@]12C=CCN3CC[C@@]4(c5ccc(OC)cc5N(C)[C@H]4[C@@](O)(C(=O)OC)[C@@H]1OC(=O)CCC[P+](C1CCCCC1)(C1CCCCC1)C1CCCCC1)[C@@H]32` was tested. Which growth did it give?
A: 4.26% (active)

Q: How did the growth turn out when `CC1=C(COCCOC(=O)c2ccc(S(=O)(=O)F)cc2)C2=C(C)C3(CC3)[C@@](C)(O)C(=O)C2=C1` was run?
A: -27.5% (active)

Q: How did the growth turn out when `CC[C@]12C=CCN3CC[C@@]4(c5ccc(OC)cc5N(C)[C@H]4[C@@](O)(C(=O)OC)[C@@H]1OC(=O)CCCC[P+](c1ccc(OC)cc1)(c1ccc(OC)cc1)c1ccc(OC)cc1)[C@@H]32` was run?
A: -80.8% (active)

Q: How did the growth turn out when `CC1=C(CCC=NNC(N)=O)C2=C(C)C3(CC3)[C@@](C)(O)C(=O)C2=C1` was run?
A: -78.8% (active)

Q: `CC[C@@]12CC(C(=O)OC)=C3Nc4cc5c(cc4[C@@]34CCN(C[C@H]3O[C@H]31)[C@@H]24)[C@@H]1[C@H](O5)[C@@H](O)[C@@]2(CC)CC(C(=O)OC)=C3Nc4cc(OC)ccc4[C@@]34CCN1[C@@H]24` was tested. Which growth did it give?
A: 21.5%

Q: `CCOP(=O)(CC(F)(F)C(F)(F)F)OCC` was tested. Which growth did it give?
A: 90.9%

Q: How did the growth turn out when `CC1=C2C(=C[C@@](C)(COP(=O)(Oc3ccccc3)Oc3ccccc3)[C@@H]2O)C(=O)[C@@](C)(O)C12CC2` was run?
A: -88.4% (active)

Q: Which growth does the source give for `CC(=O)Oc1ccccc1C(=O)NC([Se])=NC1CCCCC1` here?
A: 9.51% (active)

Q: With `C[C@H]1[C@H](OC(=O)CCC(=O)N(CCCc2cn(-c3ccc(CN4CCOCC4)cc3)nn2)CCNc2ccnc3cc(Cl)ccc23)O[C@@H]2OC3(C)CC[C@H]4[C@H](C)CC[C@@H]1[C@@]24OO3` as the compound, how does the growth read?
A: 56.4%

Q: How did the growth turn out when `O=C(/C=C/c1ccc(Cl)cc1)c1nc2ccccc2n1Cc1ccc(F)cc1` was run?
A: 17.7%

Q: How did the growth turn out when `CC1=C(CCC=O)C2=C(C)C3(CC3)[C@@](C)(O)C(=O)C2=C1` was run?
A: -62.7% (active)

Q: `O=C(NC([Se])=NC1CCCCC1)c1ccc2c(c1)OCO2` was tested. Which growth did it give?
A: 23.3%

Q: `C[C@H]1[C@H](OC(=O)CCC(=O)N(CCCc2cn(-c3ccc(C#N)cc3)nn2)CCNc2ccnc3cc(Cl)ccc23)O[C@@H]2OC3(C)CC[C@H]4[C@H](C)CC[C@@H]1[C@@]24OO3` was tested. Which growth did it give?
A: 66.4%

Q: How did the growth turn out when `C[C@H]1[C@@H](Oc2ccc(-c3cn(-c4ccnc5cc(Cl)ccc45)nn3)cc2)O[C@@H]2OC3(C)CC[C@H]4[C@H](C)CC[C@@H]1[C@@]24OO3` was run?
A: 46.3%

Q: Which growth does the source give for `COc1ccc(/C=C/C(=O)c2nc3ccccc3n2Cc2ccc(Br)cc2)cc1` here?
A: 92.8%

Q: With `COC(=O)CCn1c(-c2ccc(-n3cc(-c4ccc(O[C@H]5O[C@@H]6OC7(C)CC[C@H]8[C@H](C)CC[C@@H]([C@H]5C)[C@@]68OO7)cc4)nn3)cc2)nc2ccccc21` as the compound, how does the growth read?
A: 32%

Q: With `C[C@H]1[C@H](OC(=O)CCC(=O)N(CCCc2cn(-c3ccc([N+](=O)[O-])cc3)nn2)CCNc2ccnc3cc(Cl)ccc23)O[C@@H]2OC3(C)CC[C@H]4[C@H](C)CC[C@@H]1[C@@]24OO3` as the compound, how does the growth read?
A: 69.4%
